{
  "source": "PubChem BioAssay AID651599",
  "about": "(National Center for Advancing Translational Sciences (NCATS), 2012)",
  "note": "Inconclusive results are not listed. Where a call stands in place of a potency, no number is given. The source made the active and inactive calls. Calls come from the whole dose curve; as a rule, active = well fitted inhibition curve with a large enough effect; inconclusive = small, poorly fitted or top-dose-only effect; inactive = no such curve, though single readings can be large or run the other way. Potency is the fitted concentration of half-maximal effect.",
  "data": [
    {"molecular_target": "Tumor susceptibility gene 101 protein (Homo sapiens) (UniProt Q99816)", "sequence (Q99816 whole entry, looked up, the tested form may be a part)": "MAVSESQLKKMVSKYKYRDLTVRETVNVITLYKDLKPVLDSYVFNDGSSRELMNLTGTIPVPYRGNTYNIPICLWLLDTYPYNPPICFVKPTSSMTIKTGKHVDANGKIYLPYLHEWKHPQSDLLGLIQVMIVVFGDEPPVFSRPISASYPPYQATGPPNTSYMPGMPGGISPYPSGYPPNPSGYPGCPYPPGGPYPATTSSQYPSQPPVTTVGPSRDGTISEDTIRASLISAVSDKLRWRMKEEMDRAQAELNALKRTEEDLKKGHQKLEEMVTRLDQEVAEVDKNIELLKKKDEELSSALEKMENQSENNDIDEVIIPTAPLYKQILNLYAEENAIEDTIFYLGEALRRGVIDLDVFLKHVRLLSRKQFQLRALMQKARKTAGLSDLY", "experiment": "qHTS Assay for Iinhibitors of HIV-1 Budding by Blocking the Interaction of PTAP/TSG101: Hit Validation in TR assay", "conditions": "Tsg101 binding domain + Texas Red-labeled PTAP peptide, fluorescence polarization, 20 min; series mostly up to 57.5 µM", "from_the_text": "Stages of the HIV-1 replication cycle, specifically virus assembly and release, provide underexploited targets for the development of novel antiviral inhibitors. The late stages of HIV-1 replication are mediated by the Gag precursor protein, Pr55Gag. Expression of Pr55Gag is both necessary and sufficient for the production of virus-like particles from Gag-expressing cells. The Gag protein hijacks key host proteins involved in endocytic machinery of the host cell to promote endosomal processing and viral budding. The budding process requires a direct interaction between a […] (PTAP) motif in the p6 domain of Gag and the cellular endosomal sorting protein known as Tsg101. In this way, the Gag PTAP motif promotes the host cells to recruit viral particles to the plasma membrane where the new viral particles are released, effectively turning the host cells into viral factories. A fluorescence anisotropy assay has been developed to quantitatively measure the PTAP-Tsg101 interaction which can be used to screen for inhibitors of this interaction.\nThis hit validation assay is similar to the primary assay but uses the Texas Red label instead of FITC.\nNIH Molecular Libraries Probe Production Network [MLPCN]\nNIH Chemical Genomics Center [NCGC]\nPI Name: Dr. Eric Freed, NCI\nTwo uL of the Tsg101 binding domain in buffer (10 mM HEPES pH 7.5; 0.15 M NaCl, 0.01% Tween 20; 3 mM EDTA;0.1 mM TCEP) was dispensed into Greiner black MB 1536-well plates (final concentration 10 uM). Then, 23 nL of compounds or DMSO were delivered to each well using a pin tool. Finally, 2 uL of a TR-labeled peptide containing the PTAP motif (1) in the same buffer was dispensed (50 nM final concentration) and the binding was allowed to proceed for 20 min. at r.t. Fluorescent polarization was determined using TR excitation and polarized emission filters on a Perkin Elmer Viewlux.\nKeywords: Tsg101, PTAP, Gag, HIV, fluorescent polarization, MLSMR, MLPCN, NIH Roadmap, qHTS, NCGC", "values": [
      {"smiles": "O=C1Nc2ccccc2/C1=C/c1cnc(-c2ccccc2)[nH]1", "Potency": "inactive"},
      {"smiles": "Cn1c(=O)c(Nc2ccc(O)cc2)c2c3c(cccc31)C(=O)c1ccccc1-2", "Potency": "inactive"},
      {"smiles": "CCN(c1ccc(N=Cc2c(O)n(Cc3ccc(OC)cc3)c(=O)c3ccccc23)cc1)C(C)C", "Potency": "inactive"},
      {"smiles": "Brc1ccc(C2=CC(c3cccs3)n3ncnc3N2)cc1", "note": "(stereo not given)", "Potency": "inactive"},
      {"smiles": "N#Cc1ccsc1NC(=O)CSc1nncs1", "Potency": "inactive"},
      {"smiles": "O=c1cc2oc3cc(O)c(O)cc3c(-c3ccccc3O)c-2cc1O", "Potency": "16.3 µM (active)"},
      {"smiles": "Cc1nc(Cl)c2c(n1)NC1=C(O2)C(=O)CCC1", "Potency": "inactive"},
      {"smiles": "Cc1ccc(N2C3=C(C(=O)CC(C)(C)C3)C(c3cn(C)nc3C)C3=C2CC(C)(C)CC3=O)cc1", "Potency": "inactive"},
      {"smiles": "N#CC(C#N)=C1C=C2C=C(N3CCCCC3)CCC2CC1", "note": "(stereo not given)", "Potency": "inactive"},
      {"smiles": "COc1ccc2c(C=Nc3c(C)n(C)n(-c4ccccc4)c3=O)c(O)n(Cc3ccco3)c(=O)c2c1", "Potency": "inactive"},
      {"smiles": "Nc1ccc2c3c(cccc13)C(=O)N(c1ccccc1)C2=O", "Potency": "inactive"},
      {"smiles": "CCSc1nnc(-c2sc3nnc(-c4ccccc4)c(-c4ccccc4)c3c2N)o1", "Potency": "inactive"},
      {"smiles": "Cc1c2ccccc2nc2c(F)c(NCCO)c(F)c(F)c12", "Potency": "inactive"},
      {"smiles": "CCN(CC)c1ccc2cc(S(=O)(=O)c3ccc(C)cc3)c(=O)oc2c1", "Potency": "inactive"},
      {"smiles": "CN1CCc2c(sc3c2C(=O)NC(c2ccco2)N3)C1", "note": "(stereo not given)", "Potency": "inactive"},
      {"smiles": "CCOC(=O)c1c(C)oc2c1c(CN1CCN(C(=O)OCC)CC1)c(O)c1ccccc12", "Potency": "inactive"},
      {"smiles": "CC(=O)n1c(C=Nc2ccc(Cl)cc2)c(O)c2ccccc21", "Potency": "inactive"},
      {"smiles": "CCOc1cc(/C=C(\\C#N)c2nc(-c3cccs3)c(NC(C)=O)s2)ccc1O", "Potency": "inactive"},
      {"smiles": "CCN(CC)c1ccc2cc(-c3nnc(-c4ccncc4)o3)c(=O)oc2c1", "Potency": "inactive"},
      {"smiles": "CCCN1C(=O)/C(=C\\C=C2\\N(CC)c3ccccc3C2(C)C)SC1=S", "Potency": "inactive"},
      {"smiles": "Cc1n[nH]c(C)c1N1C(=O)c2cccc3c(N4CCCCCC4)ccc(c23)C1=O", "Potency": "inactive"},
      {"smiles": "Nc1c(C(=O)O)sc2nc(-c3ccccc3)cc(-c3ccc(Cl)cc3)c12", "Potency": "inactive"},
      {"smiles": "O=S(=O)(Nc1cccc(-c2ccc(N3CCCCCC3)nn2)c1)c1cccc(F)c1", "Potency": "inactive"},
      {"smiles": "COc1ccc(OC)c(/C=C(\\C#N)c2nc3ccccc3c(=O)[nH]2)c1", "Potency": "inactive"},
      {"smiles": "CS(=O)(=O)Nc1nc2n(n1)C(c1ccccc1)C=C(c1ccc(Br)cc1)N2", "note": "(stereo not given)", "Potency": "inactive"},
      {"smiles": "Cc1ccc(N=Cc2c(O)n(-c3nccs3)c(=O)c3ccccc23)c(C)c1", "Potency": "inactive"},
      {"smiles": "CCN(CC)c1ccc2cc(NC(=O)CCC(=O)O)c(=O)oc2c1", "Potency": "inactive"},
      {"smiles": "CC(=O)Nc1ccc2cc3ccc(NC(C)=O)cc3nc2c1", "Potency": "inactive"},
      {"smiles": "Cc1cc(/C=C2\\SC(=S)N(Cc3ccco3)C2=O)c(C)n1-c1cccnc1", "Potency": "inactive"},
      {"smiles": "CCN(CC)c1ccc(/C=C(\\C#N)C(=O)NCc2ccccc2)cc1", "Potency": "inactive"},
      {"smiles": "Cc1cc[n+](-c2[nH]c(=O)sc2/C=N/NC([S-])=Nc2ccccc2)cc1", "Potency": "inactive"},
      {"smiles": "CSC1=NSC2=NC(=O)/C(=C/c3coc4ccccc4c3=O)C(=N)N12", "Potency": "inactive"},
      {"smiles": "CCN(CC)c1ccc(/C=C(/C#N)c2nc3ccc(C)cc3[nH]2)c(OC(C)C)c1", "Potency": "inactive"},
      {"smiles": "CCN(CC)c1ccc2cc(S(=O)(=O)c3ccc(Cl)cc3)c(=O)oc2c1", "Potency": "inactive"},
      {"smiles": "CCOC(=O)Cn1c(=NC(=O)c2ccc([N+](=O)[O-])s2)sc2ccccc21", "Potency": "inactive"},
      {"smiles": "O=C(c1ccccc1)c1ccc(O)cc1O", "Potency": "inactive"},
      {"smiles": "Oc1c(C=Nc2ccccc2)sc2ccccc12", "Potency": "36.6 µM (active)"},
      {"smiles": "CCCCCOc1ccc(/C=c2\\sc3nc(=O)c(-c4ccccc4)nn3c2=O)cc1OC", "Potency": "inactive"},
      {"smiles": "CC(=O)c1cccc(-n2nnnc2SCC(=O)Nc2cc(C)on2)c1", "Potency": "inactive"},
      {"smiles": "Cn1nc([N+](=O)[O-])c(C(C#N)c2nc3ccccc3n2C)c(Cl)c1=O", "note": "(stereo not given)", "Potency": "inactive"}
    ]}
  ]
}
